Measured values taken from PubChem BioAssay (NCATS).
Inconclusive results are not listed. Calls of active or inactive are those of the source. Unless noted, calls follow the shape of the dose curve; as a rule, active = well fitted curve in either direction with a large enough effect (not every such curve was filed as active); inconclusive = small, poorly fitted or top-dose-only effect, or another doubt; inactive = flat fitted curve, though single readings scatter.

Experiments:
[1] = target: Lysosomal acid glucosylceramidase (Homo sapiens) (UniProt P04062); test: Glucocerebrosidase-p2 (AID 348; in the data active = potency below about 10 µM; also: potency is read from the fitted curve at half-maximal effect); conditions: purified GBA, blue fluorogenic substrate, 40 min
Sequence of Lysosomal acid glucosylceramidase (Homo sapiens) (P04062 whole entry, looked up): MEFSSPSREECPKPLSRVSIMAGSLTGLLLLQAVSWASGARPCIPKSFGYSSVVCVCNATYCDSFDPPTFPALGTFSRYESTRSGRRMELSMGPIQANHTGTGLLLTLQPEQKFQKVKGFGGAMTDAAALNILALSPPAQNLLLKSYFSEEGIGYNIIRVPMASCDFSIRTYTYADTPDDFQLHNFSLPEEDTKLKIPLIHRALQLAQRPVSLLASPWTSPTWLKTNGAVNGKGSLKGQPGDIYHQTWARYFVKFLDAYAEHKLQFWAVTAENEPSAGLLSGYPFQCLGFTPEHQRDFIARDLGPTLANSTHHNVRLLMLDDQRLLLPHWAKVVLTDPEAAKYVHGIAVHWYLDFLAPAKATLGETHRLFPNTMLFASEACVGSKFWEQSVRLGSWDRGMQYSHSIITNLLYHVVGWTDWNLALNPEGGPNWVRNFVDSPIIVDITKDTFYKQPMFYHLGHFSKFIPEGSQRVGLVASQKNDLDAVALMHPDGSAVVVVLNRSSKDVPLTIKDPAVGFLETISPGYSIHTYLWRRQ
How it was run: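 Compounds titrated from 0.6 nM upwards against 0.2 nM enzyme in pH 5.9 citric acid/KH2PO4, taurocholate, tween-20; blue fluorogenic substrate 80 uM, 40 min room temperature, stopped and read Ex 365/Em 440 for AC50.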

[2] = AP1 Signaling Pathway (AID 357); conditions: ME-180 AP-1-bla reporter, EGF-induced, beta-lactamase ratio, 5 h; at 7.69 µM (top of the series) unless noted;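 also: ME-180 reporter cells stimulated with EGF at its EC50 level; % is scaled to controls: 0 for no effect and ±100 for the full control effect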
How it was run: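 First, ME-180 AP-1-bla cells were cultured overnight at 37 °C in low-serum Opti-MEM. Next, titrated compounds with EC50 EGF were incubated 5 hours. Finally, CCF4 was added for 2.5 hours and the 460/530 nm ratio recorded.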

[3] = target: Cytochrome P450 1A2 (Homo sapiens) (UniProt P05177); test: p450-cyp1a2 (AID 410; calls by dose curve; also: potency is read from the fitted curve at half-maximal effect;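 as to activity change, negative = inhibition: -100% = full effect of reference inhibitor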); conditions: recombinant CYP1A2, luciferin-ME demethylation, luminescence; series mostly up to 57 µM
Sequence of Cytochrome P450 1A2 (Homo sapiens) (P05177 whole entry, looked up): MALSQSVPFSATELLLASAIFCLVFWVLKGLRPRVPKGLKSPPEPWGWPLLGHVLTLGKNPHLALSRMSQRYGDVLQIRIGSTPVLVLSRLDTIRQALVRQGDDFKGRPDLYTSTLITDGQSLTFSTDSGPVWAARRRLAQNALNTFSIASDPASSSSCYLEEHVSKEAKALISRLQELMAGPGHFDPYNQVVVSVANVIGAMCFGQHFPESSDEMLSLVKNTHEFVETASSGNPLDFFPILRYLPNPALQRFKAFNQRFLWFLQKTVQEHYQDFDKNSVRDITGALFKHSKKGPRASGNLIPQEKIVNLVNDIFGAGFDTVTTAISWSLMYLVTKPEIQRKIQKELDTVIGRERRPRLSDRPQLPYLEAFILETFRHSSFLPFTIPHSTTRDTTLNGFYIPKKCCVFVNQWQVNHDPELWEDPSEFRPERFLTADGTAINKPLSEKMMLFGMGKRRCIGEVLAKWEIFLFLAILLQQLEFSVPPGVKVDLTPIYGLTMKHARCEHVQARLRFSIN
How it was run: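 Inhibition was calculated relative to 57 uM furafylline (full inhibition). The reaction used human CYP1A2 at 20nM with Luciferin-ME at its Km, 100uM, driven by an NADPH-regenerating system for 60 min at room temperature.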

[4] = Stat Signaling Pathway (AID 446); conditions: ME-180 SIE beta-lactamase reporter, IL-6 stimulated, 5 h; at 7.69 µM (top of the series) unless noted;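 also: ME-180 cervical cancer cells given 40 pM IL-6 alongside compound; SIE-controlled beta-lactamase reporter measured as 460/530 nm FRET emission ratio; % is scaled to controls: 0 for no effect and ±100 for the full control effect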
How it was run: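 ME-180 cells carrying a SIE-driven beta-lactamase reporter are stimulated with 40 pM IL-6 for 5 h at 37C in the presence of compound. The 460/530 nm FRET substrate ratio is read after 2.5 h at RT. Data are normalised to 300 pM IL-6 and to 125 nM JAK inhibitor controls.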

[5] = target: Glucocorticoid receptor (Homo sapiens) (UniProt P04150); test: GR-EFC Redistribution (AID 451; calls by dose curve; also: potency is read from the fitted curve at half-maximal effect); conditions: CHO-K1 GR-EFC translocation, beta-gal luminescence, 2 h
Sequence of Glucocorticoid receptor (Homo sapiens) (P04150 whole entry, looked up, the tested form may be a part): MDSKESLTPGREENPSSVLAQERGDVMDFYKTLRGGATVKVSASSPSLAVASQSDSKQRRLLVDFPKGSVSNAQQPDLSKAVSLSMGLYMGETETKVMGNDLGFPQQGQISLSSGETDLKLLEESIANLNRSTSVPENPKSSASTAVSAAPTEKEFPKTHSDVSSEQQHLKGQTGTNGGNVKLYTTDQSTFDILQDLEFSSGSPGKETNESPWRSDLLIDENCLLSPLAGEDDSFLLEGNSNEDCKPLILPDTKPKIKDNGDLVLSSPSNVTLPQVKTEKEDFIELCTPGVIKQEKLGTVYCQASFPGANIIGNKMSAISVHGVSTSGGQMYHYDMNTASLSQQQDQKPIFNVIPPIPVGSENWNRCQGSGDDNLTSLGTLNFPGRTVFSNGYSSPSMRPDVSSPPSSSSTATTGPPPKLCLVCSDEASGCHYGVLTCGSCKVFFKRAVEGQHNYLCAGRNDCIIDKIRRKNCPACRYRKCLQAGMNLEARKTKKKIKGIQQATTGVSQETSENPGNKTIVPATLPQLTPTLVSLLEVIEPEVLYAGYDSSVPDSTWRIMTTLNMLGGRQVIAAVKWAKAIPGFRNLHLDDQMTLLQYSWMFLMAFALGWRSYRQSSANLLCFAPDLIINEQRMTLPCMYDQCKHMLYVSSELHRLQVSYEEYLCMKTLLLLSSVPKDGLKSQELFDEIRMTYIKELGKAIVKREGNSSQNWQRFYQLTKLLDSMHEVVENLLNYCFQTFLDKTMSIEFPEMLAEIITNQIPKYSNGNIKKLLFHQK
How it was run: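 CHO-K1 cells expressing nuclear EA and GR-ED fragments of b-gal; compounds titrated up to 46 uM final, 2 h at 37 C. GR nuclear translocation read as complemented b-gal luminescence after 1 h RT detection.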

[6] = target: Mitogen-activated protein kinase 10 (Mus musculus) (UniProt Q61831); test: JNK3 AlphaScreen Assay (AID 530); conditions: JNK3 lysate, c-Jun phosphorylation; series mostly up to 57.1 µM;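 also: kinase came from lysate of stimulated human HepG2 cells; signal reports phosphorylation of biotinylated GST-cJun 1-79 at Ser73 with 10 µM ATP; % is scaled to controls: 0 for no effect and ±100 for the full control effect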
How it was run: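 qHTS format: compounds tested as titrations against IL-1beta/TNF-alpha-activated HepG2 lysate JNK3 with biotin-GST-cJun substrate and 10 uM ATP at room temperature. Loss of anti-phospho-cJun AlphaScreen signal indicates inhibition.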

[7] = target: 3',5'-cyclic-AMP phosphodiesterase 4B (Homo sapiens) (UniProt Q07343); test: qHTS Assay for Inhibitors of PDE-IV (AID 607; active = well fitted activation curve with a large enough effect in the main read-out, with a control signal flat, not every such curve was filed as active; also: % of control where 0% means no effect); conditions: HEK293 ACTOne CNG channel cells, membrane potential fluorescence; series mostly up to 22.9 µM
Sequence of 3',5'-cyclic-AMP phosphodiesterase 4B (Homo sapiens) (Q07343 whole entry, looked up): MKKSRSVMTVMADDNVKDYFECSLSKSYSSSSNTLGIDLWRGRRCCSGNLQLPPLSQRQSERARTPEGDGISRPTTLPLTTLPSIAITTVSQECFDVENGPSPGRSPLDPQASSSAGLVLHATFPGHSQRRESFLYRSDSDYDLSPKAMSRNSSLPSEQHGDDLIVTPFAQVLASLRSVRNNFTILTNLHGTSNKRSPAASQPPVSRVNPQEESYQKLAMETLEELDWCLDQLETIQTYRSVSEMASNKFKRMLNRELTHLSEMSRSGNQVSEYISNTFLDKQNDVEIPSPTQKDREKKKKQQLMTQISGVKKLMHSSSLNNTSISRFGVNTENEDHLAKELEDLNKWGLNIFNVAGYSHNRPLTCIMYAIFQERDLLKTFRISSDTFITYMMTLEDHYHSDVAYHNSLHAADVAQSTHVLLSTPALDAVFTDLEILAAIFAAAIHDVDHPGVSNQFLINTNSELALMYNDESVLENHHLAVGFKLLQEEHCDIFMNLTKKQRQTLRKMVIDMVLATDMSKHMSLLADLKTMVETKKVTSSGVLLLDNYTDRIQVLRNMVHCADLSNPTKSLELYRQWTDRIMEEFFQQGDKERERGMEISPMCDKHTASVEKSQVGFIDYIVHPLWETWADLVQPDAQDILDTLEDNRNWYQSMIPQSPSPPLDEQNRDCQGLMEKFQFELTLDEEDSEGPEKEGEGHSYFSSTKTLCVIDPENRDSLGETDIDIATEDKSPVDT
How it was run: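 HEK293 ACTOne cells with CNG channel (1000/well), endogenous PDE4; membrane potential dye, compounds up to 22.9 uM final. Fluorescence Ex 535/Em 590; RO 20-1724 (100 uM final) as reference.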

[8] = target: Cytochrome P450 2D6 (Homo sapiens) (UniProt P10635); test: qHTS Assay for Inhibitors and Substrates of Cytochrome P450 2D6 (AID 891; active = well fitted curve in the direction sought with a large enough effect; an effect the other way counts as inactive or inconclusive; also: potency is read from the fitted curve at half-maximal effect; nearly all actives have a fitted effect of over 60% in size); conditions: recombinant CYP2D6, luciferin-ME EGE luminescence; series mostly up to 57.1 µM
Sequence of Cytochrome P450 2D6 (Homo sapiens) (P10635 whole entry, looked up): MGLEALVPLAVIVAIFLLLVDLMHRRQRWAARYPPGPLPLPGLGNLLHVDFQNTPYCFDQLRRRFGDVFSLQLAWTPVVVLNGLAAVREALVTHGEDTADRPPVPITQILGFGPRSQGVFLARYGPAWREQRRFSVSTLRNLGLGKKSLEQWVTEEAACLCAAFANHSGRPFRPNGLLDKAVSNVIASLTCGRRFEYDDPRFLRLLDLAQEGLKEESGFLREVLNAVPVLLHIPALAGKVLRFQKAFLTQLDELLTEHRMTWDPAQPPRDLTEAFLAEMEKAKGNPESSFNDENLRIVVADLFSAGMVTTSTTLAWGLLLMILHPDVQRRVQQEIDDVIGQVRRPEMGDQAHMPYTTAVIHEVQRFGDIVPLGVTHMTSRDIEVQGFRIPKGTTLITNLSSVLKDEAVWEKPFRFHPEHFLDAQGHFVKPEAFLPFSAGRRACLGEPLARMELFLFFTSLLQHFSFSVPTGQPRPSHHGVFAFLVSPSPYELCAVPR
How it was run: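 Human CYP2D6 (5 nM) with 30 uM Luciferin-ME EGE (at Km) in 100 mM KPO4, compound preincubated 10 min, then NADPH regeneration system for 60 min at room temperature. Luciferin read by luminescence; normalized to 1.43 uM quinidine.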

[9] = qHTS Assay for Lipid Storage Modulators (AID 1519; calls by dose curve); conditions: Drosophila S3 cells, BODIPY lipid droplet/cell ratio, laser cytometry, cells loaded with oleic acid; for activity change, negative = inhibition: at 57.5 µM (top of the series)
How it was run: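 Cells seeded at 5,000 per well were treated with compounds over a concentration series and loaded with oleic acid (400 uM, as added). Lipid droplet fluorescence (488 nm excitation, 500-530 nm channel) was read by laser-scanning cytometry and normalized to 20 uM Triacsin C.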

[10] = Primary qHTS for small molecule stabilizers of the endoplasmic reticulum resident proteome: Secreted ER Calcium Modulated Protein (SERCaMP) assay (AID 1508630; active = well fitted curve in the direction sought with a large enough effect; an effect the other way counts as inactive or inconclusive; also: % is scaled to controls: 0 for no effect and ±100 for the full control effect); conditions: SH-SY5Y GLuc-SERCaMP (Gaussia luciferase released on ER calcium loss) secretion, thapsigargin, luminescence; series mostly up to 38.4 µM
How it was run: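 GLuc-SERCaMP-expressing SH-SY5Y cells, pretreated 16 h with compound, are challenged with thapsigargin to empty ER calcium stores; after 4 h, coelenterazine is added directly to the medium and luminescence is imaged.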

[11] = target: Cytochrome P450 2C19 (Homo sapiens) (UniProt P33261); test: qHTS Assay for Inhibitors and Substrates of Cytochrome P450 2C19 (AID 899; active = well fitted curve in the direction sought with a large enough effect; an effect the other way counts as inactive or inconclusive; also: potency is read from the fitted curve at half-maximal effect; nearly all actives have a fitted effect of over 60% in size); conditions: recombinant CYP2C19, luciferin-H EGE luminescence; series mostly up to 57.1 µM
Sequence of Cytochrome P450 2C19 (Homo sapiens) (P33261 whole entry, looked up): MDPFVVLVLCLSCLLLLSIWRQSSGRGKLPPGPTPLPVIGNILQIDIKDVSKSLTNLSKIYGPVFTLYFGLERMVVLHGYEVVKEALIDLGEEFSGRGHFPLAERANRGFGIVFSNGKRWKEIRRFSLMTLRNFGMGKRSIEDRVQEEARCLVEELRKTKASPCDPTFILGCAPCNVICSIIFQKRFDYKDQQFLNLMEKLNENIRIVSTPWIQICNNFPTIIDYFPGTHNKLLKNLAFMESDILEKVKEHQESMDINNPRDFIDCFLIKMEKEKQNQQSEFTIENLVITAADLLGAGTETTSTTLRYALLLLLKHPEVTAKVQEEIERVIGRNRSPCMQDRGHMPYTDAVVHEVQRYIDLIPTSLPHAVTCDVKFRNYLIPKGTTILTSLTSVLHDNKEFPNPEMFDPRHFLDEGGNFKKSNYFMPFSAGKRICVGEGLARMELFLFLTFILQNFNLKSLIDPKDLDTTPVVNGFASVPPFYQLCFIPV
How it was run: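 Signal comes from luciferase acting on luciferin released by CYP2C19-mediated hydroxylation of Luciferin-H EGE, 10uM (KM). Assay mix: 5nM enzyme, 50mM KPO4; 60 min at 37C with NADPH regeneration. Data normalized against 57uM ketoconazole.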

[12] = target: Cytochrome P450 3A4 (Homo sapiens) (UniProt P08684); test: qHTS Assay for Inhibitors and Substrates of Cytochrome P450 3A4 (AID 884; active = well fitted curve in the direction sought with a large enough effect; an effect the other way counts as inactive or inconclusive; also: % is scaled to controls: 0 for no effect and ±100 for the full control effect; nearly all actives have a fitted effect of over 50% in size); conditions: recombinant CYP3A4, Luciferin-PPXE luminescence; series mostly up to 57.1 µM
Sequence of Cytochrome P450 3A4 (Homo sapiens) (P08684 whole entry, looked up): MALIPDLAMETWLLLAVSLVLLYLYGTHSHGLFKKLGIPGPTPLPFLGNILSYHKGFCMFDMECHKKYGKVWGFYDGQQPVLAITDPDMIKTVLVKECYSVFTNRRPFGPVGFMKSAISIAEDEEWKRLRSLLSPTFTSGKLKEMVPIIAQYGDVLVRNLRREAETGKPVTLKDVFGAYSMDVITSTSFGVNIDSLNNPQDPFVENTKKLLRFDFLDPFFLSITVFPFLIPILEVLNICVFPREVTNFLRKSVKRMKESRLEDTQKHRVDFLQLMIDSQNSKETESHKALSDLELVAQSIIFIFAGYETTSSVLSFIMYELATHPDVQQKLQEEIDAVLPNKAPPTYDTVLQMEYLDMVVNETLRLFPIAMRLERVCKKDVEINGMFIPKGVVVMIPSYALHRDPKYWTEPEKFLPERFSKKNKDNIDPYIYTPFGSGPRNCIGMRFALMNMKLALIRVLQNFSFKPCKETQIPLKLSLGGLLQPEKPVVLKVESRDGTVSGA
How it was run: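 20 nM human CYP3A4 with 25 uM Luciferin-PPXE (at KM) in 200 mM KPO4, preincubated 10 min with compound; NADPH regeneration started a 60 min RT reaction. Luciferin detected by luminescence, normalized to 57 uM ketoconazole as full inhibition.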

[13] = target: Cytochrome P450 3A4 (Homo sapiens) (UniProt P08684); test: qHTS Assay for Activators of Cytochrome P450 3A4 (AID 885; active = well fitted curve in the direction sought with a large enough effect; an effect the other way counts as inactive or inconclusive; also: nearly all actives have a fitted effect of over 65% in size); conditions: recombinant CYP3A4, Luciferin-PPXE luminescence, 60 min; series mostly up to 57.1 µM
How it was run: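 Human CYP3A4 (20 nM) with Luciferin-PPXE at 25 uM (its KM) in 200 mM KPO4; 10 min compound preincubation, then NADPH regeneration and 60 min reaction at RT. Luciferin read by luminescence; normalized to 57 uM ketoconazole full inhibition.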

[14] = qHTS Assay for Identification of Small Molecule Agonists for Hypoxia Response Element Signaling Pathway (AID 914; active = well fitted activation curve with a large enough effect in the signal ratio, with a control signal flat, not every such curve was filed as active; the % refers to the signal ratio; also: % of control where 0% means no effect); conditions: ME-180 (cervical carcinoma) HRE-bla reporter, beta-lactamase ratio, CoCl2, 17 h; activation: stronger effect = higher value
How it was run: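 In Opti-MEM containing 0.5% dialyzed FBS and 10 mM HEPES, ME-180 HRE-bla cells received a compound titration and EC50 CoCl2. They were incubated 17 hours, then CCF4-loaded 2.5 hours at room temperature before ratio reading.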

[15] = target: Cytochrome P450 2C9 (Homo sapiens) (UniProt P11712); test: qHTS Assay for Inhibitors and Substrates of Cytochrome P450 2C9 (AID 883; active = well fitted curve in the direction sought with a large enough effect; an effect the other way counts as inactive or inconclusive; also: potency is read from the fitted curve at half-maximal effect; nearly all actives have a fitted effect of over 60% in size); conditions: recombinant CYP2C9, luciferin-H luminescence, 60 min; series mostly up to 57.1 µM
Sequence of Cytochrome P450 2C9 (Homo sapiens) (P11712 whole entry, looked up): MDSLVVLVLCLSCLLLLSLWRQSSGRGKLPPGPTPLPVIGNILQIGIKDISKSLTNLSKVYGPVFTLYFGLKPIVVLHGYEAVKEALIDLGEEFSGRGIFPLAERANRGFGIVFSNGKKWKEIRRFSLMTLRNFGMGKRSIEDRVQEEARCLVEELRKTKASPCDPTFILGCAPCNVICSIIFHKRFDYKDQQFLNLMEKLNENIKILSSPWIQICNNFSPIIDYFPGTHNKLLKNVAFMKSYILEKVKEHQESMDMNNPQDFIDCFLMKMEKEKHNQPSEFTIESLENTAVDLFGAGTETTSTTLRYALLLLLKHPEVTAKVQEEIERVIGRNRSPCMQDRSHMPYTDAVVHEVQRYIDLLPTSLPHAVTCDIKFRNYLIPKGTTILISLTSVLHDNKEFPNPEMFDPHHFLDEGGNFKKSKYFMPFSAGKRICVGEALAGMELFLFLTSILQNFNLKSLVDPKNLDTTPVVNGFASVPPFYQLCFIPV
How it was run: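 Signal: luciferase luminescence reporting luciferin produced by CYP2C9. Conditions: 10nM enzyme, Luciferin-H 100uM at KM, 25mM KPO4, 37C, 60 min NADPH-driven reaction. Reference: 57uM sulphaphenazole as 100% inhibition.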

[16] = NFAT Signaling Pathway (AID 444); conditions: Jurkat NFAT-bla M1, carbachol, beta-lactamase ratio, 5 h; at 7.69 µM (top of the series) unless noted
How it was run: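 Jurkat cells with NFAT-driven β-lactamase reporter and co-expressed M1 receptor, stimulated with carbachol (final 1 uM, ~EC50), compound titration, 5 h at 37 °C. CCF4 loaded 1 h at RT; 460/530 nm ratio gave %activity and AC50.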

[17] = target: Glucocorticoid receptor (Homo sapiens) (UniProt P04150); test: GR-GFP Redistribution (AID 450;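 active = compounds whose dose series gives a full or clear partial fitted curve of increased nuclear translocation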; also: potency is read from the fitted curve at half-maximal effect); conditions: U2OS GR-GFP nuclear translocation, laser cytometry, 2 h
[18] = measured here: cell count channel max response
[19] = measured here: lipid channel max response

Compound	Potency [1]	activity change, negative = inhibition [2]	Potency [3]	activity, negative = inhibition [4]	Potency [5]	Potency [6]	Potency [7]	Potency [8]	activity change, negative = inhibition [9]	max response [9, 18] [%]	max response [9, 19] [%]	outcome [10]	Potency [11]	Potency [12]	Potency [13]	activation [14]	Potency [15]	activity change, negative = inhibition [16]	Potency [17]
CC(C)CN1CCC2(CC1)CCN(C(=O)c1cccc(F)c1)CC2	> 11.4 µM (inactive)	-11.3% (inactive)	inactive	0.382% (inactive)	> 46 µM (inactive)	inactive	inactive	5.01 µM (active)	0.839% (inactive)	1.53	2.51	inactive	–	–	–	–	–	–	–
COc1ccc(NC(=O)N2CCC3(CC2)CCN(S(C)(=O)=O)CC3)cc1	> 11.4 µM (inactive)	-1.54% (inactive)	inactive	2.59% (inactive)	> 46 µM (inactive)	inactive	inactive	–	8.18% (inactive)	16.5	28.9	inactive	3.16 µM (active)	–	–	–	–	–	–
COc1ccccc1CN1CCC2(CC1)CCN(C(=O)c1c(C)noc1C)CC2	> 11.4 µM (inactive)	4.81% (inactive)	inactive	-4.2% (inactive)	> 46 µM (inactive)	inactive	inactive	7.94 µM (active)	1.42% (inactive)	11.3	18.8	inactive	–	–	–	–	–	–	–
N#Cc1ccc(CN2CC3(CCN(C(=O)c4cccc(F)c4)CC3)C2)cc1	> 11.4 µM (inactive)	20.2% (inactive)	3.98 µM (active)	-1.68% (inactive)	> 46 µM (inactive)	–	inactive	–	-2.25% (inactive)	2.82	3.31	inactive	2 µM (active)	inactive	–	–	–	–	–
O=C(Oc1ccccc1)N1CCC2(CCCN(c3ccccn3)C2)CC1	> 11.4 µM (inactive)	-14.7% (inactive)	20 µM (active)	2.71% (inactive)	> 46 µM (inactive)	inactive	inactive	–	1.87% (inactive)	-15.5	-9.96	inactive	7.94 µM (active)	–	inactive	–	–	–	–
CC(C)CN1CCCC2(CCN(C(=O)c3cc(C(F)(F)F)cc(C(F)(F)F)c3)CC2)C1	> 11.4 µM (inactive)	-4.78% (inactive)	12.6 µM (active)	-8.44% (inactive)	> 46 µM (inactive)	inactive	–	–	2.29% (inactive)	11.6	17.9	inactive	–	–	inactive	-20.4% (inactive)	–	–	–
O=S(=O)(c1ccccc1)N1CCC2(CCN(Cc3ccccc3)CC2)CC1	> 11.4 µM (inactive)	5.55% (inactive)	inactive	1.04% (inactive)	> 46 µM (inactive)	inactive	inactive	–	3.53% (inactive)	18.1	22.9	inactive	–	–	–	14.1% (inactive)	–	–	–
O=C(c1cccc(F)c1)N1CCC2(CC1)CN(c1ccncc1)C2	> 11.4 µM (inactive)	-2.31% (inactive)	inactive	1.58% (inactive)	> 46 µM (inactive)	–	inactive	–	-4.55% (inactive)	-24.1	-26.4	inactive	3.16 µM (active)	–	–	–	5.01 µM (active)	–	–
Cn1cccc1C(=O)N1CCC2(CC1)CN(C(=O)Nc1cccc(F)c1)C2	> 11.4 µM (inactive)	5.05% (inactive)	–	-4.36% (inactive)	> 46 µM (inactive)	inactive	inactive	–	2.3% (inactive)	-3.47	0.81	inactive	–	–	–	–	–	6.99% (inactive)	–
Cc1nc2cnc(N3CCNCC3)nc2n(C2CC2)c1=O	> 11.4 µM (inactive)	5.94% (inactive)	–	-7.48% (inactive)	> 46 µM (inactive)	inactive	inactive	–	0.607% (inactive)	18.2	19.1	inactive	–	–	–	–	–	3.04% (inactive)	> 9.22 µM (inactive)
